A3G deaminase = inhibitors of human APOBEC3G DNA deaminase; inhibition, % at 20 µM; recombinant A3G, ssDNA deamination FAM/TAMRA fluorescence; AID 493012; 330,000 compounds, 0.28% hits; Q9HC16;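 active = inhibition of at least 40% at 20 µM, with no more than 30% in the related APOBEC3A deaminase screen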;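 note: plate controls were DMSO wells with A3G for no effect and wells lacking A3G enzyme for full effect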
Target sequence (Q9HC16 whole entry, looked up): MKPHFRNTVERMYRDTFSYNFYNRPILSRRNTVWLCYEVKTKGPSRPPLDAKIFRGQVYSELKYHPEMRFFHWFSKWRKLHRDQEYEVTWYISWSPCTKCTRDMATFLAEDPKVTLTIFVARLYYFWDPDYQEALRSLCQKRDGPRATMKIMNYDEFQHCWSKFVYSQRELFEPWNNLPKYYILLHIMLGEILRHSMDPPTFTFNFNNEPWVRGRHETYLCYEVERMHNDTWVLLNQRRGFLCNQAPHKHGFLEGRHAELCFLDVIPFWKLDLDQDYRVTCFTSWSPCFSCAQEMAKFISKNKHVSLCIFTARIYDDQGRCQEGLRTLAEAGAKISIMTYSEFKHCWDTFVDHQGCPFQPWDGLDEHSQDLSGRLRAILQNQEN
eIF4H FP inh = inhibitors of RNA binding by human eIF4H; Q15056; eIF4H fluorescence polarization binding assay; inhibition, % at 35 µM; 290,000 compounds, 0.94% hits; AID 2012;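 note: calls also rest on retests at 20 µM and on dose response follow-up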
A3A deaminase = inhibitors of human APOBEC3A DNA deaminase; P31941; recombinant A3A, FAM/TAMRA ssDNA deamination fluorescence; inhibition, % at 20 µM; 330,000 compounds, 0.41% hits;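 active = at least 40% inhibition at 20 µM here, with at most 30% in a related deaminase screen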;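 note: plate controls were A3A with DMSO for no effect and wells lacking A3A enzyme for full effect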
MLLE-PAM2 inh = blocks PAM2 peptide binding to the PABP1 MLLE domain | P11940 | GST-MLLE / FITC-PAM2 fluorescence polarization | inhibition, % at 20 µM | 360,000 compounds, 0.36% hits | AID 588489; in the data active = inhibition above about 35%, passing the limit was not always enough;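 note: plate controls were DMSO wells with GST-MLLE for no effect and wells lacking GST-MLLE protein for full effect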
PHOSPHO1 inh = inhibitors of human PHOSPHO1 phosphatase. Q8TCT1. recombinant PHOSPHO1, absorbance phosphatase assay. inhibition, % at 13.3 µM. 290,000 compounds, 1.1% hits; in the data active = inhibition above about 60%
PABP FP inh = blocks human PABP binding to poly(A) RNA; P11940; fluorescence polarization; calls only at 35 µM; 290,000 compounds, 1% hits; AID 2014;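 note: calls also rest on retests at 20 µM and on dose response follow-up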
The depositor's hits bear a star. In the library only some 2.6% were active in any assay of this set; here they are far more common. Unless noted, the rule behind the calls is not given here.

Screening COc1ccc(-c2nc3c(C)cc(Br)cn3c2CC2CCCCC2)cc1OC returned MLLE-PAM2 inh -21.
CC(C)NC(=O)NC(=O)COC(=O)c1cc[n+]([O-])cc1 was read as A3G deaminase -8, eIF4H FP inh 2, A3A deaminase 5, MLLE-PAM2 inh -11, PHOSPHO1 inh 28 and PABP FP inh inactive.
Screening Cc1ccc(C(=O)c2sc3nsc(C)c3c2N)cc1 returned A3G deaminase -7, eIF4H FP inh 0, A3A deaminase -4, MLLE-PAM2 inh 7, PHOSPHO1 inh 98* and PABP FP inh inactive.
`Cc1c(Cl)cccc1NC(=S)NNc1ncc(C(F)(F)F)cc1Cl` gave A3G deaminase 0, eIF4H FP inh 12, A3A deaminase -1, MLLE-PAM2 inh 36*, PHOSPHO1 inh 3 and PABP FP inh inactive.
Screening O=C(Nc1cccc2ccccc12)N1CCN(c2ccccc2)CC1 returned A3G deaminase -4, eIF4H FP inh 0, A3A deaminase -2, MLLE-PAM2 inh 13, PHOSPHO1 inh -40 and PABP FP inh inactive.
Screening Cc1ccc(C)c(OCc2n[nH]c(=S)o2)c1 returned A3G deaminase -3, eIF4H FP inh 4, A3A deaminase 4, MLLE-PAM2 inh -114, PHOSPHO1 inh -12 and PABP FP inh inactive.
For Cc1ccc(S(=O)(=O)Nc2c(Cl)c(Cl)c(O)c3ccccc23)cc1 the results were A3G deaminase 82*, eIF4H FP inh 7, A3A deaminase -5, PHOSPHO1 inh 9 and PABP FP inh inactive.
Screening COc1ccc(CNCc2cccc3ccccc23)cc1 returned A3G deaminase -2, eIF4H FP inh 5, A3A deaminase -2, MLLE-PAM2 inh -6, PHOSPHO1 inh -26 and PABP FP inh inactive.
Screening CCn1c(-c2cc(Cl)ccc2OC)n[nH]c1=S returned A3G deaminase 37, eIF4H FP inh 2, A3A deaminase -4, MLLE-PAM2 inh -14, PHOSPHO1 inh 89* and PABP FP inh inactive.
For COc1cc(OC)cc(C(=O)Nc2ccc(S(=O)(=O)Nc3ncccn3)cc2)c1 the results were A3G deaminase -10, eIF4H FP inh -13, A3A deaminase -1, MLLE-PAM2 inh 3, PHOSPHO1 inh 57 and PABP FP inh inactive.
`O=C(O)c1ccc(N=Nc2c(O)ccc3ncccc23)cc1` gave A3G deaminase 24, eIF4H FP inh 90*, A3A deaminase 20, MLLE-PAM2 inh -3, PHOSPHO1 inh 42 and PABP FP inh active.
Cc1nc(N)sc1-c1csc(NCc2ccccc2)n1 was read as A3G deaminase 2, eIF4H FP inh 11, A3A deaminase 0, MLLE-PAM2 inh -44, PHOSPHO1 inh 67* and PABP FP inh inactive.
O=C(CNCc1ccccc1Cl)NCc1ccco1 was read as A3G deaminase -4, eIF4H FP inh 8, A3A deaminase -1, MLLE-PAM2 inh 6, PHOSPHO1 inh 39 and PABP FP inh inactive.
CCCN(c1ccccc1F)S(=O)(=O)c1c[nH]c(C(=O)OC)c1 was read as A3G deaminase -4, eIF4H FP inh -6, A3A deaminase 0, MLLE-PAM2 inh -3, PHOSPHO1 inh 70* and PABP FP inh inactive.
COc1ccccc1C(CNC(=O)c1ccc(NS(=O)(=O)c2ccc3c(c2)OCCO3)cc1)N(C)C (stereo unspecified) was read as A3G deaminase 2, A3A deaminase -1 and MLLE-PAM2 inh 19.
For O=C(O)CCCN1C(=O)/C(=C\c2ccco2)SC1=S the results were eIF4H FP inh 100*, MLLE-PAM2 inh 26, PHOSPHO1 inh -50 and PABP FP inh active.
Screening COc1ccc(C(CNC(=O)CNC(=O)c2cc(OC)c(OC)c(OC)c2)N2CCOCC2)cc1 (stereo unspecified) returned A3G deaminase -5, A3A deaminase -5 and MLLE-PAM2 inh -7.
Screening CC(C)(Oc1ccc(Cl)cc1)C(=O)NCc1ccc(S(N)(=O)=O)cc1 returned A3G deaminase 8, eIF4H FP inh 66*, A3A deaminase 12, MLLE-PAM2 inh -1, PHOSPHO1 inh 28 and PABP FP inh inactive.

Screening results (PubChem BioAssay)
